Records with an inconclusive call do not appear. Activity calls are given as the source filed them. Unless noted, calls follow the shape of the dose curve; as a rule, active = well fitted curve in the direction sought with a large enough effect in the repeat runs; inconclusive = weak or mixed curves; inactive = no such curve, though single readings can be large; an effect the other way counts as inactive or inconclusive.
Experiments:
[1] = qHTS assay for small molecule agonists of the p53 signaling pathway (AID 651631; calls by dose curve; also: nearly all actives have a fitted effect of over 15% in size)
In short: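 Stably transfected HCT-116 cells (beta-lactamase behind p53 response elements) get compounds after a 5 h settling period; 16 h later at 37 °C, FRET substrate is loaded and fluorescence read after 2 h.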

[2] = qHTS assay for small molecules that induce genotoxicity in human embryonic kidney cells expressing luciferase-tagged ATAD5 (AID 651632); also: nearly all actives have a fitted effect of over 15% in size
In short: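 DMSO vehicle served as the control. HEK293T reporter cells, 16 hr at 37C, then 30 min Amplite at room temperature; ATAD5 induction is measured as luciferase activity.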

[3] = qHTS assay for small molecule agonists of the p53 signaling pathway - cell viability (AID 651633; calls by dose curve;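 also: p53RE-bla HCT reporter cells with a stable beta-lactamase p53 reporter; series mostly up to about 83 µM; nearly all actives have a fitted effect of over 30% in size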)
In short: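 p53RE-bla cells were treated with compound for 16 hours at 37 C. Cytotoxicity was then measured as CellTiter-Glo luminescence after 30 min at room temperature.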

[4] = qHTS assay for small molecules that induce genotoxicity in human embryonic kidney cells expressing luciferase-tagged ATAD5 - cell viability (AID 651634; calls by dose curve; also: nearly all actives have a fitted effect of over 25% in size)
In short: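 Here HEK293T cells with the ATAD5 luciferase reporter are incubated with test compounds for 15.5 hr, and cytotoxicity is then gauged by measuring protease activity in live cells using fluorescence.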

[5] = qHTS assay for small molecule disruptors of the mitochondrial membrane potential - cell viability (AID 720634; calls by dose curve;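 also: human HepG2 liver cancer cells; series mostly up to about 83 µM; nearly all actives have a fitted effect of over 20% in size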)
In short: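 Viability of HepG2 cells is scored from ATP content by luminescence; cells are exposed to compound for 1 hr at 37 C and 5% CO2, then dosed with m-MPI dye before the CellTiter-Glo reagent.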

[6] = qHTS assay for small molecule disruptors of the mitochondrial membrane potential (AID 720635)
In short: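 HepG2 cells exposed to compound 1 hr at 37C, then Mito-MPS dye 30 min. Ratio read of aggregate (540/590 nm) versus monomer (490/535 nm) fluorescence.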

[7] = qHTS assay to test for compound auto fluorescence at 590 nm (red) in HepG2 cells (AID 720674)
In short: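 Fluorescence at 590 nm emission following 540 nm excitation was recorded from HepG2 wells one hour after compound transfer, with DMSO-only wells as vehicle and Rose Bengal sodium equivalency as the scale.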

[8] = qHTS assay to test for compound auto fluorescence at 535 nm (green) in HepG2 cells (AID 720675)
[9] = qHTS assay to test for compound auto fluorescence at 460 nm (blue) in HEK293 cells (AID 720678)
In short: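 HEK293 cells (2,000 per well, medium with 10% dialyzed FBS) attached for 4-5 hr at 37C, then received compound and stood overnight at 37C, 5% CO2. Blue fluorescence was read at Ex/Em 405/460 nm and expressed relative to triamterene.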

[10] = qHTS assay to test for compound auto fluorescence at 590 nm (red) in HEK293 cells (AID 720679)
In short: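 HEK293 cells (2,000/well, medium with 10% dialyzed FBS) attached for 4-5 hr at 37C, received 23 nL compound and were incubated overnight at 37C, 5% CO2. Red fluorescence was then read at 540/590nm Ex/Em, referenced to Rose Bengal sodium.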

[11] = qHTS assay to test for compound auto fluorescence at 535 nm (green) in HEK293 cells (AID 720680)
[12] = qHTS assay to test for compound auto fluorescence at 460 nm (blue) in HEK293 cell free culture (AID 720681)
In short: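 Compounds were added to cell-free DMEM with 10% FBS and fluorescence read directly. The blue channel used 405 nm excitation and 460 nm emission, with triamterene as the reference fluorophore.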

[13] = qHTS assay to test for compound auto fluorescence at 535 nm (green) in HEK293 cell free culture (AID 720682)
In short: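 Using fluorescein as calibrant, autofluorescence was quantified at 485/535 nm in cell-free DMEM containing 10% FBS after pintool addition of compound or vehicle.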

[14] = qHTS assay to test for compound auto fluorescence at 590 nm (red) in HEK293 cell free culture (AID 720683)
In short: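 Cell-free wells of DMEM with 10% FBS received compound, and intrinsic fluorescence was read at excitation/emission 540/590 nm. Values expressed as equivalence to Rose Bengal sodium.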

[15] = qHTS assay to test for compound auto fluorescence at 590 nm (red) in HepG2 cell free culture (AID 720684)
In short: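 Auto fluorescence equivalency versus Rose Bengal sodium, red channel Ex/Em 540/590 nm; compounds in cell-free MEM/10% FBS; DMSO vehicle control.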

[16] = qHTS assay to test for compound auto fluorescence at 460 nm (blue) in HepG2 cell free culture (AID 720685)
In short: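 Cell-free plates of MEM plus 10% FBS received 23 nL compound or DMSO vehicle; blue-channel (405/460 nm) intensity scored against triamterene as reference fluorophore.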

[17] = qHTS assay to test for compound auto fluorescence at 535 nm (green) in HepG2 cell free culture (AID 720686)
[18] = qHTS assay to test for compound auto fluorescence at 460 nm (blue) in HepG2 cells (AID 720687)
In short: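 HepG2 cells in MEM with 10% FBS, attached overnight at 37 C, were exposed to compound or DMSO for 1 hr at 37 C, 5% CO2. Blue fluorescence was read at 405/460 nm, with triamterene as reference fluorophore.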

[19] = target: Glucocorticoid receptor (Homo sapiens) (UniProt P04150); experiment: qHTS assay to identify small molecule agonists of the glucocorticoid receptor (GR) signaling pathway (AID 720691; active = well fitted activation curve with a large enough effect in the signal ratio in the repeat runs, not every such curve was filed as active; the % refers to the signal ratio)
In short: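 Compounds in DMSO, alongside positive controls, were added to GR-bla HeLa reporter cells and incubated 18 h at 37 C; GRE-driven beta-lactamase was detected by fluorescence after 2 h with FRET substrate at room temperature.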

[20] = target: Glucocorticoid receptor (Homo sapiens) (UniProt P04150); experiment: qHTS assay to identify small molecule antagonists of the glucocorticoid receptor (GR) signaling pathway (AID 720692; active = well fitted inhibition curve with a large enough effect in the signal ratio in the repeat runs, not every such curve was filed as active; the % refers to the signal ratio)
In short: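 In a 1536-well cell format, compounds were added 4 h after seeding GR-bla HeLa cells, together with dexamethasone at 5 nM final; reporter activity was measured by FRET-substrate fluorescence following 18 h at 37 C.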
% is scaled to controls: 0 for no effect and ±100 for the full control effect.

Glucocorticoid receptor (Homo sapiens), sequence (P04150 whole entry, looked up): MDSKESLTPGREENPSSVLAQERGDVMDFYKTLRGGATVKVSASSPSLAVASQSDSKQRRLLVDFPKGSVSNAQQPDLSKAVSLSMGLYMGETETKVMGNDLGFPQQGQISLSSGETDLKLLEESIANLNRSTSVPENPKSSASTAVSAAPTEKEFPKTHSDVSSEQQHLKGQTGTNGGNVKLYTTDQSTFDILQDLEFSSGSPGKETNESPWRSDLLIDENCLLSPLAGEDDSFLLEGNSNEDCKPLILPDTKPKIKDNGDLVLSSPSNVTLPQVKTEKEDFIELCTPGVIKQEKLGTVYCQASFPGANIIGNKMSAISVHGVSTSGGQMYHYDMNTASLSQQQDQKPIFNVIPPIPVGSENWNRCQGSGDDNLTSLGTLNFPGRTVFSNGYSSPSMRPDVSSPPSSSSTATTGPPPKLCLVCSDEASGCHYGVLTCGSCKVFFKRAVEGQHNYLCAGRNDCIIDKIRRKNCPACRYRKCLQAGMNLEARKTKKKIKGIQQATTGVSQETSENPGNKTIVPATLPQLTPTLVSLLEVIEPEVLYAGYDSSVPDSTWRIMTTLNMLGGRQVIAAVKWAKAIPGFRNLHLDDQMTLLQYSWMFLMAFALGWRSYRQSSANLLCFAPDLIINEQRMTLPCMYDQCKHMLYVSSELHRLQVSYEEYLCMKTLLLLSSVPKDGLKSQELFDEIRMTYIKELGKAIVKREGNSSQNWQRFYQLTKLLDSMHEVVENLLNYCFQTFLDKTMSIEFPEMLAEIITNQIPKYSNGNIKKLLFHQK

CC(=O)/C(C)=C/C1C(C)=CCCC1(C)C (configuration not stated)
inactive: Potency [1] | Potency [2] | Potency [3] | Potency [4] | Potency [5] | Potency [6] | outcome [7] | outcome [8] | Potency [9] | outcome [10] | outcome [11] | Potency [12] | outcome [13] | outcome [14] | outcome [15] | Potency [16] | outcome [17] | Potency [18] | Potency [19] | Potency [20]

COc1ccc(OC)c(OC)c1
inactive: Potency [1] | Potency [2] | Potency [3] | Potency [4] | Potency [5] | Potency [6] | outcome [7] | outcome [8] | Potency [9] | outcome [10] | outcome [11] | Potency [12] | outcome [13] | outcome [14] | outcome [15] | outcome [17] | Potency [18] | Potency [20]

Cc1cc(CC(=O)O)c(C)n1-c1ccc(Cl)cc1
inactive: Potency [1] | Potency [2] | Potency [3] | Potency [4] | Potency [5] | Potency [6] | outcome [7] | outcome [8] | Potency [9] | outcome [10] | outcome [11] | Potency [12] | outcome [13] | outcome [14] | outcome [15] | Potency [16] | outcome [17] | Potency [18]

CCCC[C@H]1CN(CC2CCOCC2)C(=O)OC12CCN(C1(C)CCN(C(=O)c3c(C)ncnc3C)CC1)CC2
inactive: Potency [1] | Potency [2] | Potency [3] | Potency [4] | Potency [5] | Potency [6] | outcome [7] | outcome [8] | Potency [9] | outcome [10] | outcome [11] | Potency [12] | outcome [14] | outcome [15] | outcome [17] | Potency [18]

COc1ccc2[nH]c(S(=O)Cc3ncc(C)c(OC)c3C)nc2n1 (configuration not stated)
inactive: Potency [1] | Potency [2] | Potency [3] | Potency [4] | Potency [5] | Potency [6] | outcome [7] | outcome [8] | Potency [9] | outcome [10] | outcome [11] | Potency [12] | outcome [13] | outcome [14] | outcome [15] | Potency [16] | outcome [17] | Potency [18] | Potency [20]

CCN(CC)C(C)=O
inactive: Potency [1] | Potency [2] | Potency [3] | Potency [4] | Potency [5] | Potency [6] | outcome [7] | outcome [8] | Potency [9] | outcome [10] | outcome [11] | Potency [12] | outcome [13] | outcome [14] | outcome [17] | Potency [18]

CCCCCCc1ccc(N)cc1
inactive: Potency [1] | Potency [2] | Potency [3] | Potency [4] | Potency [5] | outcome [7] | outcome [8] | Potency [9] | outcome [10] | outcome [11] | Potency [12] | outcome [13] | outcome [14] | outcome [15] | Potency [16] | outcome [17] | Potency [18] | Potency [19] | Potency [20]

CC[C@H](C)[C@H](N)C(=O)O
inactive: Potency [1] | Potency [2] | Potency [3] | Potency [4] | Potency [5] | outcome [7] | outcome [8] | Potency [9] | outcome [10] | outcome [11] | Potency [12] | outcome [13] | outcome [14] | outcome [15] | Potency [16] | outcome [17] | Potency [18] | Potency [19]

O=C=NC1CCC(CC2CCC(N=C=O)CC2)CC1 (configuration not stated)
inactive: Potency [1] | Potency [2] | Potency [3] | Potency [4] | Potency [5] | outcome [7] | outcome [8] | Potency [9] | outcome [10] | outcome [11] | Potency [12] | outcome [13] | outcome [14] | outcome [15] | Potency [16] | outcome [17] | Potency [18] | Potency [19] | Potency [20]

N=C(N=C(N)N)N1CCOCC1
inactive: Potency [1] | Potency [2] | Potency [3] | Potency [4] | Potency [5] | Potency [6] | fluorescence, relative to Rose Bengal [7] 0.372% [at 18.6 µM] | fluorescence, % of fluorescein control [8] -0.084% [at 18.6 µM] | fluorescence, % of triamterene [9] -0.223% [at 18.6 µM] | fluorescence, % of fluorescent control [10] 0.0856% [at 18.6 µM] | fluorescence, % of fluorescein [11] -0.0392% [at 18.6 µM] | fluorescence, % of fluorescent control [12] 0.0143% [at 18.6 µM] | activity change [13] -0.0209% [at 18.6 µM] | fluorescence, % of fluorescent control [14] 0.292% [at 18.6 µM] | fluorescence, % of fluorescent control [16] 0.021% [at 18.6 µM] | fluorescence, % of fluorescein control [17] -0.0914% [at 18.6 µM] | fluorescence, % of fluorescent control [18] 0.133% [at 18.6 µM] | Potency [19] | Potency [20]

Cn1c(=O)c2c(ncn2CC(O)CO)n(C)c1=O (configuration not stated)
inactive: Potency [1] | Potency [2] | Potency [3] | Potency [4] | Potency [5] | fluorescence, relative to Rose Bengal [7] 0.442% [at 18.6 µM] | fluorescence, % of fluorescein control [8] -0.21% [at 18.6 µM] | fluorescence, % of triamterene [9] -0.206% [at 18.6 µM] | fluorescence, % of fluorescent control [10] -0.424% [at 18.6 µM] | fluorescence, % of fluorescein [11] -0.0383% [at 18.6 µM] | fluorescence, % of fluorescent control [12] -0.0654% [at 18.6 µM] | activity change [13] -0.0177% [at 18.6 µM] | fluorescence, % of fluorescent control [14] 0.293% [at 18.6 µM] | fluorescence, % of Rose Bengal [15] -0.139% [at 18.6 µM] | fluorescence, % of fluorescent control [16] -0.106% [at 18.6 µM] | fluorescence, % of fluorescein control [17] -0.0139% [at 18.6 µM] | fluorescence, % of fluorescent control [18] -0.0218% [at 18.6 µM] | Potency [19] | Potency [20]

CCC(C)N(C)C(=O)c1cc2ccccc2c(-c2ccccc2Cl)n1 (configuration not stated)
inactive: Potency [1] | Potency [2] | Potency [3] | Potency [4] | Potency [5] | Potency [6] | outcome [8] | Potency [9] | outcome [10] | outcome [11] | outcome [13] | outcome [14] | outcome [15] | outcome [17] | Potency [18]

O=C(c1ccccc1)c1ccc2n1CCC2C(=O)O (configuration not stated)
inactive: Potency [1] | Potency [2] | Potency [3] | Potency [4] | Potency [5] | Potency [6] | outcome [7] | outcome [8] | Potency [9] | outcome [10] | outcome [11] | Potency [12] | outcome [13] | outcome [14] | outcome [15] | Potency [16] | outcome [17] | Potency [18]

C=Cc1c(C)c2cc3[nH]c(cc4nc(cc5nc(cc1[nH]2)C(C)=C5CCC(=O)O)C(CCC(=O)O)=C4C)c(C)c3C=C
inactive: Potency [1] | Potency [2] | Potency [3] | Potency [4] | Potency [5] | Potency [6] | outcome [7] | outcome [8] | Potency [9] | outcome [10] | outcome [11] | Potency [12] | outcome [13] | outcome [14] | outcome [17] | Potency [18] | Potency [19] | Potency [20]

Reference: PubChem BioAssay (Tox21)
